# In PubChem BioAssay (NCATS):
# Results filed as inconclusive are left out. A call without a number means that no potency is given here. Calls of active or inactive are those of the source. Unless noted, calls come from the whole dose curve.
# Molecular target: Protein phosphatase 1D (Homo sapiens) (UniProt O15297)
# Assay: RapidFire Mass Spectrometry qHTS Assay for Modulators of WT P53-Induced Phosphatase 1 (WIP1) (AID 1347424; active = well fitted curve in the direction sought with a large enough effect; an effect the other way counts as inactive or inconclusive;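 note: amount of dephosphorylated VEPPL-S-QETFS peptide product formed by WIP1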)
# Conditions: WIP1 dephosphorylation of phosphopeptide, RapidFire MS; series mostly up to 63 µM
# Outline: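 WIP1 (10 nM final) was preincubated 1 h at room temperature with compounds in Tris-HCl pH 7.5, 30 mM MgCl2, TCEP, EGTA, BSA; 2 uM VEPPL-pS-QETFS phosphopeptide was added for 5 min, quenched with formic acid, and dephosphorylated product quantified by RapidFire MS.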
# Sequence of Protein phosphatase 1D (Homo sapiens) (O15297 whole entry, looked up): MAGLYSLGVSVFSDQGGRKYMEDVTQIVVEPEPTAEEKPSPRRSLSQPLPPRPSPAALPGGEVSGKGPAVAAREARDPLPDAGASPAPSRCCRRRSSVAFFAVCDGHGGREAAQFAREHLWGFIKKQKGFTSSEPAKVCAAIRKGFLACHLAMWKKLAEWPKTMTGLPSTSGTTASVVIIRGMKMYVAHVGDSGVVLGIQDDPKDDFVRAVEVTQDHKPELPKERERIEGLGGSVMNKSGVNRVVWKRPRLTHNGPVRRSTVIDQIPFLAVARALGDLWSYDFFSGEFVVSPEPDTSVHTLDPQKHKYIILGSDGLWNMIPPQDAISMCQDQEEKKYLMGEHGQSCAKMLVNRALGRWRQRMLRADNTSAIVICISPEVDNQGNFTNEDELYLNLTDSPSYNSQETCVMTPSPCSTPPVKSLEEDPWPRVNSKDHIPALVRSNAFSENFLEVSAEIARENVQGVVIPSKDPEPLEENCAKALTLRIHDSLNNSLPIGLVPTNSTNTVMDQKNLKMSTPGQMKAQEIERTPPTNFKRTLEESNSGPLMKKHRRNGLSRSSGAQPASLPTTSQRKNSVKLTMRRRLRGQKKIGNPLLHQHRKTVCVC
row,Structure (SMILES),Potency
1,CCOP(=S)(OCC)Oc1ccc2c(C)c(Cl)c(=O)oc2c1,inactive
2,CN1CC[C@]23c4c5ccc(O)c4O[C@H]2[C@@H](O)C=C[C@H]3[C@H]1C5,inactive
3,CC(C)(C)c1ccc(O)cc1,inactive
4,C[C@@H](N)[C@@H](O)c1ccccc1,inactive
5,C[C@]12CC[C@H]3[C@@H](CCC4=CC(=O)CC[C@@H]43)[C@@H]1CC[C@@H]2OC(=O)CCc1ccco1,inactive

# Molecular target: Protein phosphatase 1D (Homo sapiens) (UniProt O15297)
# Assay: Rhodamine-PBP qHTS Assay for Modulators of WT P53-Induced Phosphatase 1 (WIP1) (AID 1347425; active = well fitted curve in the direction sought with a large enough effect; an effect the other way counts as inactive or inconclusive)
# Conditions: recombinant WIP1, Rhodamine-PBP phosphate fluorescence, real-time; series mostly up to 57.5 µM
# Outline: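 Steps: enzyme with Rh-PBP sensor and compounds, room-temperature incubation of 1 hr, baseline read, addition of VEPPL-pS-QETFS (10 uM final), kinetic fluorescence reads at 525/598 nm. Activity equals final minus baseline signal.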
row,Structure (SMILES),outcome
1,CCOP(=S)(OCC)Oc1ccc2c(C)c(Cl)c(=O)oc2c1,inactive
2,CN1CC[C@]23c4c5ccc(O)c4O[C@H]2[C@@H](O)C=C[C@H]3[C@H]1C5,inactive
3,CC(C)(C)c1ccc(O)cc1,inactive
4,C[C@@H](N)[C@@H](O)c1ccccc1,inactive

# System: not listed separately
# Assay: Primary qHTS for inhibitors of SARS-S pseudo-typed particle cell entry (AID 1479145); note: nearly all actives have a fitted effect of over 45% in size
# Conditions: SARS-S pseudotyped particle cell entry, luciferase reporter; series mostly up to 57.1 µM
row,Structure (SMILES),Potency
1,COc1ccc2cccc(CCNC(C)=O)c2c1,inactive
2,NNC(=O)c1ccncc1,inactive
3,Cc1ccccc1C(=O)N1CC/C(=N\OS(=O)(=O)O)c2ccc(Cl)cc21,inactive
4,CN1C(=O)OC(C)(C)C1=O,inactive
5,CCOc1cc(OCC)c(C(=O)CCC(=O)O)cc1OCC,inactive
6,CC(C)(C)c1ccc(O)cc1,inactive
7,COc1ccc(C2C(=O)c3ccccc3C2=O)cc1,inactive
8,NC(=O)NC(=O)Cc1ccccc1,inactive
9,CC(C)(C)NCC(O)COc1cccc2c1C[C@H](O)[C@H](O)C2 (some centres not stated),inactive
10,O=C(O)CCCCCCCC(=O)O,inactive
11,COc1ccc(C2CNC(=O)C2)cc1OC1CCCC1 (configuration not stated),inactive
12,OCCOCCN1CCN(C2=Nc3ccccc3Sc3ccccc32)CC1,inactive
13,C[C@@H](N)[C@@H](O)c1ccccc1,inactive
